The record followed here is PubChem BioAssay (NCI).

About 83,000 compounds went through this panel and 20% of them were active in at least one assay; those are over-represented in the sample as a whole.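 96-well plates, one dose, 48 hours. Percent growth reported; active if below 10.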 Calls of active or inactive are those of the source.

The test system of the assay is HL-60(TB) leukemia. Briefly: NCI-60 one-dose screen, 48 h (100 = growth as untreated, 0 = no growth, -100 = all killed). Particulars: 10 µM unless noted.
As for `CCCn1cnc2c(c1=N)C(c1ccc(OC)cc1)c1sc3c(C)cccc3c1O2` (centres undefined), the growth was 0.388% (active).

In the case of `CCN1C(=O)N(CC)C2SC(N/N=C/c3ccc(OC)cc3)=NC21` (centres undefined), the growth was -16.6% (active).

In the case of `COc1ccc(-c2cc(-c3ccc(N(C)C)cc3)n3c(n2)nc2ccccc23)cc1`, the growth was 18.4% (inactive).

With `COc1ccc(OC)c(-c2nc(SCC(=O)c3ccc(Br)cc3)nc(Nc3ccc(S(N)(=O)=O)cc3)c2C#N)c1`, the growth is 25.9% (inactive).

For `O=C(N/N=C/c1cccs1)c1[nH]c2ccc(Br)cc2c1-c1ccccc1`, the growth is -48.3% (active).

`C=C(C)[C@@H]1CC[C@]2(COCCCNCCCN)CC[C@]3(C)[C@H](CC[C@@H]4[C@@]5(C)CC[C@H](O)C(C)(C)[C@@H]5CC[C@]43C)[C@@H]12`: the growth is -28.1% (active).

With `Cc1ccc(CSc2nc(-c3ccc(Cl)cc3)c(C#N)c(N3CCOCC3)n2)cc1`, the growth is 98.2% (inactive).

On to `O=c1[nH]c(CCl)nc2c1cnn2-c1ccccc1`, for which the growth is 109% (inactive).

Turning to `N#Cc1nc(-c2ccccc2)oc1N1CCC(C2(C(F)(F)F)N=N2)CC1`, the growth is 95.4% (inactive).

As for `C[C@@H]1C[C@H]2C(=O)OCC(NC(=O)[C@H](Cc3cc(F)cc(F)c3)NC(=O)Nc3ccc(Cl)cc3F)C(=O)N3CCC[C@H]3C(=O)N3CCCC[C@H]3C(=O)N[C@@H](C)C(=O)N2C1` (some centres undefined), the growth was 6.2% (active).

Take `CNC(=O)c1cc(N2CCc3cc(NC(=O)Nc4ccc(N5CCN(C)CC5)c(C(F)(F)F)c4)ccc32)ccn1`: the growth is 79% (inactive).

`CN1CCN(CCNc2nc(-c3cccc(NS(=O)(=O)c4cccc5c(N(C)C)cccc45)c3)cs2)CC1`: the growth is 45% (inactive).

On to `CCOC(=O)c1ccccc1NC1=C(Cl)C(=O)c2nc(C)ccc2C1=O`, for which the growth was 70.9% (inactive).

Turning to `Cc1csc(Nc2cccc(Nc3nc(C)cs3)c2)n1`, the growth was 77.3% (inactive).

Consider `CCc1cc2c(cc1Cl)nc1c(=O)[nH]c(=O)nc-1n2CCOCC(C)C`, for which the growth is 51.2% (inactive).

Turning to `N#Cc1c(-c2cccs2)cc(-c2cnccn2)nc1SCC(=O)N/N=C/c1cccs1`, the growth was 96.2% (inactive).

Take `Cn1cc2c(c1)-c1c(sc3nc(-c4ccc(NC(=O)Nc5cc(C(C)(C)C)on5)cc4)cn13)CC2`: the growth is 12.4% (inactive).

Consider `NCCNC(=O)c1cccc(COc2ccccc2NC(=O)c2cc(Br)c(Br)[nH]2)c1`, for which the growth is 69.5% (inactive).

Consider `Nc1cc(F)ccc1NC(=O)c1ccc(NC(=O)C/C=C/c2cccnc2)cc1`, for which the growth was 13.4% (inactive).

For the molecule `Cc1[nH]c(C(=O)Nc2ccc(C(N)=O)cc2N2CCOC(C)C2)c(Cl)c1Cl` (centres undefined), the growth was 98.1% (inactive).

For `O=C(CSc1cc[n+](CCCCO)c2ccccc12)n1ccc2ccccc21`, the growth was 106% (inactive).

With `C[C@H]1c2[nH]c3ccccc3c2C[C@H]2C(=O)N(CCCCCCC(=O)NO)CC(=O)N21`, the growth was 108% (inactive).

In the case of `Cc1ccc(C(=O)Nc2ccc(CNCCN3CCOCC3)c(C(F)(F)F)c2)cc1C#Cc1cnc2cccnn12`, the growth is -21.3% (active).

Regarding `O=C1c2c(c3c4cc(O)ccc4oc3c3[nH]c4ccccc4c23)C(=O)N1O`, the growth is 9.22% (active).

For `Nc1c(C(=O)Nc2ccc(C(F)(F)F)cc2)sc2nc(-c3cnccn3)cc(-c3cccs3)c12`, the growth is 51.9% (inactive).

Turning to `Fc1ccc(-c2cc3nc(C(Cl)Cl)nc(-c4ccc(Cl)cc4)n3n2)cc1`, the growth is -4.23% (active).

In the case of `N#Cc1c(NC(=O)c2cccc(C(F)(F)F)c2F)sc2c1CCC(=O)C2`, the growth was -17.4% (active).

In the case of `NC1CC2(CCN(c3cnc(C(=O)Nc4cc(F)cc5cccnc45)cn3)CC2)C1`, the growth is 50.6% (inactive).

Consider `COc1ccc(-c2cc(-c3ccc(Cl)cc3)c(C#N)c(=O)n2Cc2ccc(C(=O)O)cc2)cc1`, for which the growth was 92.1% (inactive).

`CC(=O)c1nnn(-c2c(C(=O)n3nc(C)cc3C)sc(=S)n2-c2ccccc2)c1C`: the growth is 110% (inactive).

As to `Brc1cccc(-c2cc(-c3ccc4c(c3)OC=CO4)[nH]n2)c1`, the growth was 14.7% (inactive).

In the case of `CCOC(=O)/C(F)=C/C1CC1CCc1cccc(C(F)(F)F)c1` (centres undefined), the growth was 91.4% (inactive).

For the molecule `NC1=NC2(CCCC2)N(c2ccc(S(=O)(=O)Nc3nccs3)cc2)C(N)=N1`, the growth was 102% (inactive).

As to `N#Cc1ccc(/C=N/NC(=O)c2[nH]c3ccc(Br)cc3c2-c2ccccc2)s1`, the growth is -40% (active).

For the molecule `Cc1cc2nc3c4cc(Cl)ccc4n(CC(=S)NCCN(C)C)c3nc2cc1C`, the growth is -63.4% (active).

With `COc1ccc(N2CCN(C(=O)CSc3ccc(-c4nc5cc(C)c(C)cc5[nH]4)cn3)CC2)cc1`, the growth is 29.4% (inactive).

Turning to `O=C(Nc1nc2ccc([N+](=O)[O-])cc2s1)Nc1ccccc1Cl`, the growth was 28.7% (inactive).

Turning to `CCCC/C(=C\c1ccc(O)c(O)c1)C(=O)NC(Cc1ccccc1)C(=O)C(=O)NCCc1ccc(OC)cc1` (centres undefined), the growth is 92.5% (inactive).

Consider `CC/C(=C/c1c(O)cccc1OC)c1ccc2c(OC)cccc2[o+]1`, for which the growth is 106% (inactive).
